Source: PubChem BioAssay (National Center for Advancing Translational Sciences (NCATS))
Six1-Eya2 inh: qHTS Assay for Inhibitors of the Six1/Eya2 Interaction; Homeobox protein SIX1 (Homo sapiens) + Protein phosphatase EYA2 (Homo sapiens), …; AlphaScreen GST-Six1/His-Eya2 binding, biochemical; active compounds read low; activity change, % (no concentration beside the values); 0.56% of 360,000 active; AID 651725, 2012
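GST-Six1 + His-Eya2 (5X stock: 250/500 nM); Tris pH 8.0, 300 mM NaCl, 0.05% BSA, 0.02% Tween 20; GSH donor/Ni acceptor beads; 1 h 37 °C dark; AlphaScreen readout.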
KCNH2 3.1 inh: qHTS for Inhibitors of KCHN2 3.1: Mutant qHTS | AID 720553, 2013 | U2OS KCNH2 3.1, thallium flux FluxOr; active compounds read low | 0.95% of 340,000 active | activity change, % (tested at about 1.8 µM) | Potassium voltage-gated channel subfamily H member 2, brain isoform KCNH2 3.1 (human);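 active = maximum activity change below -70%; inconclusive = maximum activity change from -70% to -50%; inactive = maximum activity change above -50%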;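 note: thallium influx rate constant from kinetic fluorescence after stimulation buffer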
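FluxOr-based Tl+ influx in U2OS cells transduced with KCNH2 3.1 virus; rate constants normalized to DMSO controls.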
KCNH2 WT inh: qHTS for Inhibitors of KCHN2 3.1: Wildtype qHTS; AID 720551, 2013; 0.37% of 340,000 active; U2OS, BacMam KCNH2, thallium flux FluxOr; active compounds read low; activity change, % at 1.84 µM;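 active = maximum activity change below -70%; inconclusive = maximum activity change between -70% and -50%; inactive = maximum activity change above -50%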
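U2OS cells transduced with wild-type KCNH2 virus are loaded with FluxOr dye for 45 min, and thallium flux is measured in kinetic reads before and after stimulation buffer. Rate constants are normalized to DMSO controls.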
CtBP-E1A inh: qHTS Assay for Inhibitors of the CtBP/E1A Interaction; AID 651724, 2012; 0.49% of 340,000 active; AlphaScreen GST-E1A/His-CtBP binding, 1536-well; active compounds read low; CtBP / adenovirus E1A interaction (AlphaScreen); activity change, % (concentration not given with the values)
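AlphaScreen with 125 nM GST-E1A and 125 nM His-CtBP (5X stocks) in Tris pH 8.0, 300 mM NaCl, BSA, Tween 20, TCEP. Compounds preincubated 2 h at 37 deg C, then glutathione donor/nickel acceptor beads added for 1 h at 37 deg C in dark.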
KDM4E inh: qHTS Assay for Inhibitors of Human Jumonji Domain Containing 2E (JMJD2E) | JMJD2E catalytic domain, FDH-coupled NADH fluorescence (FDH is formaldehyde dehydrogenase) | Potency, µM (titrated, usually from 57.1 µM), for inactives: at the top dose activity change, negative = inhibition, hits mostly inhibitors | 1.6% of 230,000 active; active = well fitted inhibition curve with a large enough effect, not every such curve was filed as active; inconclusive = small, poorly fitted or top-dose-only effect, or another doubt; inactive = no such curve, though single readings can be large or run the other way;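 note: potency is the fitted concentration of half-maximal effect; 0% = wells with enzyme and -100% = buffer wells without enzyme; nearly all actives have a fitted effect of over 50% in size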
Starred values were filed as active, the others as inactive. This is a sample that favours compounds with a hit; in the whole collection about 2% have one here. Cut-off read from the data, not from the text of the source, unless noted: active = activity change below about -65%; inconclusive = mostly about -30% to -63%; inactive = weaker than that. Unless noted, % is set by controls: 0 for no effect and ±100 for the full control effect.

What do the screens show for `O=C(Nc1cccc([N+](=O)[O-])c1)N1CCN(c2ccccc2)CC1`?
Six1-Eya2 inh: -6; KCNH2 3.1 inh: 0; KCNH2 WT inh: -5; CtBP-E1A inh: -2; KDM4E inh: 7%

Results for Cc1ccc(/C(N)=N/OC(=O)c2cccs2)cc1 ?
Six1-Eya2 inh: 15; KCNH2 3.1 inh: -185*; KCNH2 WT inh: -176*; CtBP-E1A inh: -6; KDM4E inh: 7%

Results for O=C(/C=C/c1ccc(Cl)cc1Cl)N1CCN(c2ccc([N+](=O)[O-])c(N3CCOCC3)c2)CC1 ?
Six1-Eya2 inh: -5; KCNH2 3.1 inh: -18; KCNH2 WT inh: -1; CtBP-E1A inh: 0; KDM4E inh: -2%

Results for CC(=O)NCC1CCCN(C(=O)c2oc3c(F)cccc3c2C)C1 (stereo unspecified) ?
Six1-Eya2 inh: 6; KCNH2 3.1 inh: -126*; KCNH2 WT inh: -16

Results for c1ccc(-n2nnnc2Sc2n[nH]c(-c3ccncc3)n2)cc1 ?
Six1-Eya2 inh: -15; KCNH2 3.1 inh: -189*; KCNH2 WT inh: -200*; CtBP-E1A inh: -12; KDM4E inh: -1%

Results for O=C(NCc1cccc(Cl)c1)c1cc(=O)[nH]c2ccccc12 ?
Six1-Eya2 inh: 5; KCNH2 3.1 inh: 1; KCNH2 WT inh: 1; CtBP-E1A inh: 8

How did Cc1ccc(C2=NN=C(NC(=O)CSc3nc(C)cc(C)n3)SC2)cc1 do in these assays?
KDM4E inh: 2%

What do the screens show for `COc1cccc(-n2c(COc3ccc(C)cc3)nnc2SCC(N)=O)c1`?
Six1-Eya2 inh: 5; KCNH2 3.1 inh: -2; KCNH2 WT inh: 1; CtBP-E1A inh: 2; KDM4E inh: 0%

Results for O=C(NCc1ccco1)/C(=C/c1ccc(Cl)cc1)NC(=O)c1ccco1 ?
Six1-Eya2 inh: 12; KCNH2 3.1 inh: -3; KCNH2 WT inh: 19; CtBP-E1A inh: 0

Results for CCOc1ccc2c(c1)sc(N)[n+]2Cc1cc(C)cc2cccnc12 ?
Six1-Eya2 inh: -14; KCNH2 3.1 inh: -88*; KCNH2 WT inh: 16; CtBP-E1A inh: -3; KDM4E inh: 1%

What do the screens show for `O=C1CC(N(CCc2ccccc2)C(=S)Nc2ccccc2)C(=O)N1c1ccccc1` (stereo unspecified)?
Six1-Eya2 inh: 25; KCNH2 3.1 inh: 16; KCNH2 WT inh: 0; CtBP-E1A inh: 2; KDM4E inh: 3%

Results for COC(=O)C(N)Cc1ccc(Cl)cc1 (stereo unspecified) ?
Six1-Eya2 inh: 2; KCNH2 3.1 inh: 0; KCNH2 WT inh: 16; CtBP-E1A inh: 4; KDM4E inh: 10%

What do the screens show for `O=C1c2cccc(NCCCNCCO)c2C(=O)c2cccc(NCCCNCCO)c21`?
Six1-Eya2 inh: -71*; KCNH2 3.1 inh: 13; KCNH2 WT inh: -13; CtBP-E1A inh: -79*

What do the screens show for `CCCn1cnc2cc(NCc3cccc(OC)c3)ccc21`?
Six1-Eya2 inh: -13; KCNH2 3.1 inh: -74*; KCNH2 WT inh: 23; CtBP-E1A inh: -6; KDM4E inh: inconclusive

Results for CCCc1nc2ccccc2c(=O)n1/N=C/c1ccc(O)cc1 ?
Six1-Eya2 inh: 1; KCNH2 3.1 inh: 0; KCNH2 WT inh: -3; CtBP-E1A inh: 1; KDM4E inh: -6%

What do the screens show for `O=C(NC1CCCCCCC1)c1ccc(Br)o1`?
Six1-Eya2 inh: -6; KCNH2 3.1 inh: -199*; KCNH2 WT inh: -11; CtBP-E1A inh: -3

Results for CC1Cc2ccccc2N1C(=O)CN1C(=O)COc2ccccc21 (stereo unspecified) ?
Six1-Eya2 inh: -1; KCNH2 3.1 inh: 1; KCNH2 WT inh: 2; CtBP-E1A inh: 4; KDM4E inh: -6%

How did COC(=O)c1ccccc1S(=O)(=O)Nc1ccc2cn[nH]c2c1 do in these assays?
Six1-Eya2 inh: -1; KCNH2 3.1 inh: 9; KCNH2 WT inh: 28; CtBP-E1A inh: 1; KDM4E inh: 1%

How did CCc1nccn1S(=O)(=O)c1ccc2ccc(C)cc2c1 do in these assays?
Six1-Eya2 inh: -2; KCNH2 3.1 inh: -71*; KCNH2 WT inh: 7; CtBP-E1A inh: -2; KDM4E inh: -1%

What do the screens show for `C/C(C/C(C)=C1/SC(=S)NC1=O)=C1\SC(=S)NC1=O`?
Six1-Eya2 inh: -71*; KCNH2 3.1 inh: 5; KCNH2 WT inh: -25; CtBP-E1A inh: inconclusive; KDM4E inh: 10%

How did Cc1cccc(C)c1NC(=O)CSCC(=O)c1ccc(O)c(O)c1 do in these assays?
Six1-Eya2 inh: -2; KCNH2 3.1 inh: -16; KCNH2 WT inh: -17; CtBP-E1A inh: 0; KDM4E inh: 28µM*

How did O=C(O)c1ccccc1N=Nc1c(O)[nH]c2ccc([N+](=O)[O-])cc12 do in these assays?
Six1-Eya2 inh: -72*; KCNH2 3.1 inh: -127*; KCNH2 WT inh: -3; CtBP-E1A inh: -85*

How did C=CC[C@@H](CC(=O)N[C@@H](CO)Cc1ccccc1)C(=O)N[C@H](COC(=O)[C@@H](CC=C)Cc1ccc(F)cc1)Cc1c[nH]c2ccccc12 do in these assays?
Six1-Eya2 inh: -7; KCNH2 3.1 inh: -6; KCNH2 WT inh: 7; CtBP-E1A inh: -2

How did COC(=O)c1c(Cl)c2n3ccccc3c(C)c(-c3ccccc3)c-2c1C(=O)OC do in these assays?
Six1-Eya2 inh: -68*; KCNH2 3.1 inh: 10; KCNH2 WT inh: -22; CtBP-E1A inh: inconclusive; KDM4E inh: inconclusive

What do the screens show for `CCOC(=O)C1(CCOc2ccccc2)CCN(Cc2cccc(-n3cccn3)c2)CC1`?
Six1-Eya2 inh: -3; KCNH2 3.1 inh: -98*; KDM4E inh: inconclusive

Results for O=C(/C=C/c1ccc(Cl)c([N+](=O)[O-])c1)Nc1ccc(NC(=O)c2ccco2)cc1 ?
Six1-Eya2 inh: 10; KCNH2 3.1 inh: -119*; KCNH2 WT inh: -36; CtBP-E1A inh: -16; KDM4E inh: 5%

Results for O=C(On1c(-c2ccccc2)nc2ccccc2c1=O)c1ccco1 ?
Six1-Eya2 inh: 5; KCNH2 3.1 inh: -2; KCNH2 WT inh: -6; CtBP-E1A inh: 1; KDM4E inh: 20µM*

How did Cc1ccccc1CNC(=O)C1CCCN(c2nnc(C)c3c(C)n(-c4ccccc4)nc23)C1 (stereo unspecified) do in these assays?
Six1-Eya2 inh: 1; KCNH2 3.1 inh: -71*; KCNH2 WT inh: 16; CtBP-E1A inh: -23

Results for COCCCn1c(=O)c2ccccc2n(Cc2ccc(C)cc2)c1=O ?
Six1-Eya2 inh: -1; KCNH2 3.1 inh: -123*; KCNH2 WT inh: 7; CtBP-E1A inh: 4

What do the screens show for `CCOc1ccc(CC(=O)N2CCC3(CC2)NCCc2[nH]cnc23)cc1`?
Six1-Eya2 inh: 4; KCNH2 3.1 inh: -4; KCNH2 WT inh: -10

How did COc1ccc(C(=O)N2CCC(C(=O)c3ccc(F)cc3)CC2)cc1 do in these assays?
Six1-Eya2 inh: 6; KCNH2 3.1 inh: -39; KCNH2 WT inh: 27; CtBP-E1A inh: 3; KDM4E inh: 3%
